The values that follow come from the supplement of paper PMC3334620.

The full ranking holds about 33,000 sequences; the median of “E-score (-0.5 to 0.5)” is about -0.012, and the highest 2% start at about 0.29. The sample as a whole holds a higher share of the highest values than the screen did.

In the assay the target is T1, Ybr033w (UniProt P38073).
T1 sequence: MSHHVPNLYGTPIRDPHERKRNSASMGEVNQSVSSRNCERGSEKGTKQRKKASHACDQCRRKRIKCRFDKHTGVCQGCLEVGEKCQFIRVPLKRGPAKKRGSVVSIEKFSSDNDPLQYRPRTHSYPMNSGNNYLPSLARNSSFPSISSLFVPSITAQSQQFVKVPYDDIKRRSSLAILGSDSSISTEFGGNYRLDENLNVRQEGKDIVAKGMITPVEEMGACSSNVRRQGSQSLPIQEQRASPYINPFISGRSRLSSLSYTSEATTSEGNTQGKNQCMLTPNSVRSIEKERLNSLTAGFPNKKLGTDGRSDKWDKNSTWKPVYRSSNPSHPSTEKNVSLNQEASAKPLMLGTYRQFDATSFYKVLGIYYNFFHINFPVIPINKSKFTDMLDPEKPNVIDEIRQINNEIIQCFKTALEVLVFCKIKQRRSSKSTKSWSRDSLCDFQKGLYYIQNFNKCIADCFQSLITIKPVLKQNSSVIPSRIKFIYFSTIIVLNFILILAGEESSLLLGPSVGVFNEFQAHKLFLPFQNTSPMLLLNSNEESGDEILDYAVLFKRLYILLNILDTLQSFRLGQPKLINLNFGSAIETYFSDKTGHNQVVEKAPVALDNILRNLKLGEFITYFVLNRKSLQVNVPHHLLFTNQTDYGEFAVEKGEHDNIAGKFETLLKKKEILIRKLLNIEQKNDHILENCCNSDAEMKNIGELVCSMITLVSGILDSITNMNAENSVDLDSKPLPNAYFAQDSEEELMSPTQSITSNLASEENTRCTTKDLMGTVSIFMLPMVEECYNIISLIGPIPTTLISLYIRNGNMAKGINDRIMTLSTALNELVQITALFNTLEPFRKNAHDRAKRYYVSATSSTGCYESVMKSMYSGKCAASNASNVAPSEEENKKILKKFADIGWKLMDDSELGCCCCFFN
Description: PBM E-score (8-mer binding enrichment) (E-score (-0.5 to 0.5)); higher = stronger / more preferred TF binding. The note with it: protein concentration: 200 nM; construct: GST-full length. The procedure, abridged:
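Using PURExpress in vitro transcription/translation, GST-tagged yeast transcription factors were made in full-length or DNA-binding-domain form. These were applied at about 100-200 nM to double-stranded universal all-10-mer Agilent arrays, and bound protein was detected with fluorescent anti-GST. Scans were normalised with masliner before the Universal PBM Analysis Suite assigned E-scores to ungapped eight-base words pooled with their reverse complements.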
Turning to ATTTCTCC, the “PBM E-score” value worked out at 0.404.

With GTCGTTTA, the “PBM E-score” value was 0.0819.

CAATATTG: the “PBM E-score” value was 0.199.

For the sequence ACATATTA, the “PBM E-score” value worked out at 0.349.

For TCCAATCA, the “PBM E-score” value was 0.0621.

For the sequence TAATAAAA, the “PBM E-score” value was 0.365.

In the case of CGCAGGGA, the “PBM E-score” value was -0.202.

As for GAAAATCC, the “PBM E-score” value amounted to 0.308.

Consider ATCGCTAA, for which the “PBM E-score” value came out at 0.0959.

Take GTTATTAA: the “PBM E-score” value was 0.229.

On to ACTATTGA, for which the “PBM E-score” value came to 0.243.

As to AGGATAAA, the “PBM E-score” value stood at 0.427.

In the case of ATGTTAAA, the “PBM E-score” value came out at 0.289.

For the sequence GACCGGTC, the “PBM E-score” value was -0.181.

As to AGACTGCA, the “PBM E-score” value was -0.156.

For the sequence TATATTAA, the “PBM E-score” value was 0.324.

Consider ACTATCAT, for which the “PBM E-score” value was 0.242.

As to CTGGCTTC, the “PBM E-score” value came to -0.174.

On to CTGATTCC, for which the “PBM E-score” value was determined as -0.0421.

In the case of AGAGTAAA, the “PBM E-score” value came to 0.0304.

With ATTAATGC, the “PBM E-score” value was 0.22.

With CGATAAAA, the “PBM E-score” value is 0.14.

For the sequence CTGTGAGC, the “PBM E-score” value turned out to be -0.0445.

On to CGGCCATA, for which the “PBM E-score” value amounted to -0.17.

As for GGGAACAC, the “PBM E-score” value is 0.0998.

On to CATTATTA, for which the “PBM E-score” value was 0.243.

TCTTATAA: the “PBM E-score” value is 0.0725.

Consider CTTCCGAA, for which the “PBM E-score” value is 0.208.

Consider CGTGGTTA, for which the “PBM E-score” value was determined as -0.0128.

In the case of GATTAAAC, the “PBM E-score” value was 0.17.

As for CCAAAAAC, the “PBM E-score” value was 0.132.

In the case of CCGGGCGA, the “PBM E-score” value amounted to -0.226.

Turning to AAAAAATC, the “PBM E-score” value came to 0.248.

Consider ATAATAAC, for which the “PBM E-score” value was 0.159.

For the sequence GATGTCAA, the “PBM E-score” value was 0.0645.

With TCCGGAAA, the “PBM E-score” value came to 0.298.

For CTACTGGC, the “PBM E-score” value was -0.052.

With CGTCTGTA, the “PBM E-score” value was -0.11.

For AGGATGCC, the “PBM E-score” value was -0.102.

For ATTAAAAA, the “PBM E-score” value came to 0.297.

For GTTATTTA, the “PBM E-score” value was 0.258.

Turning to CCCCTTTC, the “PBM E-score” value is -0.262.

For TCAGAAAA, the “PBM E-score” value is 0.0198.

As for GGAAAAGA, the “PBM E-score” value amounted to 0.0452.

Turning to ATTCTCCA, the “PBM E-score” value was 0.175.

As for CTCAAAAC, the “PBM E-score” value is 0.217.

CACAAATG: the “PBM E-score” value was 0.0361.

As to GGCCTTGA, the “PBM E-score” value is -0.0647.

As for ATCTACTA, the “PBM E-score” value worked out at 0.324.

Regarding AGGAATAT, the “PBM E-score” value was 0.353.

On to CCGACACG, for which the “PBM E-score” value was -0.213.

Take AATAATAT: the “PBM E-score” value amounted to 0.388.

Take ATGGTCAA: the “PBM E-score” value stood at 0.198.

In the case of GATCGAGC, the “PBM E-score” value is -0.00942.

On to ACCCACCC, for which the “PBM E-score” value is 0.0336.

Turning to AAAGTTGT, the “PBM E-score” value was 0.302.

Take AGTTGCGG: the “PBM E-score” value was 0.0698.

Consider CAGTGCAG, for which the “PBM E-score” value turned out to be -0.0894.

Consider AACTAGAC, for which the “PBM E-score” value was 0.0442.

Consider GAAATCTA, for which the “PBM E-score” value amounted to 0.116.

As to AAATGATC, the “PBM E-score” value came out at 0.328.

Turning to AACTACTA, the “PBM E-score” value was 0.298.

AAGGAAAC: the “PBM E-score” value was 0.0412.

Turning to AGGTGGAC, the “PBM E-score” value is -0.104.

For AGGACAAC, the “PBM E-score” value was found to be 0.0906.

As for AAAATGGG, the “PBM E-score” value was -0.032.

Turning to ACCACGAG, the “PBM E-score” value stood at 0.0793.

For AAATTTAG, the “PBM E-score” value amounted to 0.278.

With ATACTTTC, the “PBM E-score” value came to 0.177.

With AGTAATAT, the “PBM E-score” value came to 0.336.

For CTGACTCA, the “PBM E-score” value was found to be -0.0835.

Consider AACAACTC, for which the “PBM E-score” value was 0.0616.

With ACCTAGCA, the “PBM E-score” value came to 0.0895.

Regarding GATATATA, the “PBM E-score” value turned out to be 0.289.

For ACTGCACC, the “PBM E-score” value turned out to be -0.018.

In the case of CTTGGCTC, the “PBM E-score” value is -0.146.

For the sequence CAATAATA, the “PBM E-score” value turned out to be 0.292.

GACTCCCA: the “PBM E-score” value is -0.305.

Turning to CATTCTCC, the “PBM E-score” value worked out at 0.0353.

Regarding CGATGAAC, the “PBM E-score” value is -0.00159.

On to AGATCTGA, for which the “PBM E-score” value was determined as -0.108.

For CTCCTCGC, the “PBM E-score” value is -0.257.

On to GGAACACA, for which the “PBM E-score” value is 0.149.

AAAAACCC: the “PBM E-score” value is 0.164.

In the case of ATGGTCTC, the “PBM E-score” value amounted to -0.0831.

CATTGAAC: the “PBM E-score” value was 0.124.
